# Results reported in PubChem BioAssay (NCI).
# Compounds without any hit were thinned out: in the full panel of roughly 83,000, 20% have a hit.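 In brief: 96-well plates, 48 h treatment, single concentration, percent growth endpoint.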 Values without a mark were called inactive. The source made the active and inactive calls. Rule for the calls: active = growth percent below 10; inactive = the rest.
# What was measured:
# Experiment in all cases: NCI-60 one-dose screen, 48 h (100 = growth as untreated, 0 = no growth, -100 = all killed)
# Conditions in all cases: 10 µM
# SR leukemia = test system: SR leukemia
# RPMI-8226 leukemia = test system: RPMI-8226 leukemia
# OVCAR-8 ovarian = test system: OVCAR-8 ovarian
# OVCAR-5 ovarian = test system: OVCAR-5 ovarian
# OVCAR-4 ovarian = test system: OVCAR-4 ovarian
# SK-OV-3 ovarian = test system: SK-OV-3 ovarian
# IGROV1 ovarian = test system: IGROV1 ovarian
# OVCAR-3 ovarian = test system: OVCAR-3 ovarian
# HS 578T breast = test system: HS 578T breast
# NCI/ADR-RES ovarian = test system: NCI/ADR-RES ovarian
SMILES,growth (SR leukemia),growth (RPMI-8226 leukemia),growth (OVCAR-8 ovarian),growth (OVCAR-5 ovarian),growth (OVCAR-4 ovarian),growth (SK-OV-3 ovarian),growth (IGROV1 ovarian),growth (OVCAR-3 ovarian),growth (HS 578T breast),growth (NCI/ADR-RES ovarian)
Cc1ccc(-n2nnnc2N)c(C)c1,112%,109%,108%,107%,99%,113%,123%,113%,99%,105%
CC1/C=C/C=C/C=C/C=C/C=C/C=C/C=C/C(O[C@@H]2O[C@H](C)[C@H](O)[C@@H](O)[C@@H]2N)CC(O)C(C(=O)O)C(O)CC(=O)CC(O)CC(O)CC(O)CC(=O)CCCC(=O)CC(=O)OC1C(C)CC(C)C(O)CC(=O)c1ccc(N)cc1 (stereo not given in full),-63.1% (active),-43.7% (active),-97.5% (active),-98.9% (active),-96.1% (active),-100% (active),-83.7% (active),-99.7% (active),-52.8% (active),-99.6% (active)
C[C@@H](C[C@H](CCO)c1ccccc1)c1ccc2ccccc2c1,-41.4% (active),-18.8% (active),-39% (active),-69% (active),-81% (active),23.8%,-54.5% (active),-88% (active),-9.29% (active),-60.5% (active)
O=C(Nc1cc(Cl)cc2c1-c1ccc(Cl)cc1C2O)C(Cl)Cl (stereo not given),82.3%,65%,86.5%,94.8%,62.9%,102%,73.2%,97.3%,78.8%,83.5%
O=c1[nH]c(=O)n(C2C[C@H](O)[C@@H](CO)O2)cc1C(F)(F)F (stereo not given in full),91.9%,97.5%,103%,103%,114%,109%,120%,117%,124%,102%
O=C1/C=C/[C@@H](O)[C@@H]2C[C@@H](O)C[C@H]2/C=C/CCC[C@H](CCc2ccc(NC(=S)Nc3ccc4c(c3)C(=O)OC43c4ccc(O)cc4Oc4cc(O)ccc43)cc2)O1,6.14% (active),12.3%,10.5%,17.9%,23.4%,32.1%,25.7%,-0.249% (active),39.8%,10.9%
COc1ccc(/C=C2\CCCC3=C2NC(N)=NC3c2ccc(OC)cc2)cc1 (stereo not given),81.9%,57.7%,95.8%,103%,72.8%,78.3%,99.7%,102%,112%,90.8%
CNC(=O)c1cc(Oc2ccc3c(c2)sc2nc(-c4ccc(NC(=O)Nc5ccc(Cl)c(C(F)(F)F)c5)cc4)cn23)ccn1,55.5%,76.1%,104%,93.4%,80.3%,93.1%,78%,86.9%,71.7%,89.9%
O=C1CC(=O)N(C(=O)c2nn(-c3ccc(Cl)cc3)cc2O)N1,-31.9% (active),-8% (active),30.1%,65.2%,34.1%,40.7%,34.4%,-4.11% (active),121%,33.6%
Brc1ccc2c(c1)-c1ccccc1C1=NCCN12,-0.353% (active),1.99% (active),-11.3% (active),-8.25% (active),0.91% (active),-3.44% (active),27.1%,-32.7% (active),37%,-18% (active)
Cc1ccc(NC(=O)N2CCCCC2)cc1[N+](=O)[O-],39.3%,41.7%,72.2%,101%,111%,112%,87.3%,115%,54.8%,95.4%
COc1cc2cc(Oc3ccc(NC(=O)Nc4ccc(Cl)c(C(F)(F)F)c4)cc3)c(C)nc2cc1OC,-32.5% (active),-26.4% (active),7.34% (active),18%,17.1%,-4.09% (active),-7.69% (active),-27.3% (active),2.5% (active),2.01% (active)
CCCCCC(=O)O[C@]1(C(C)=O)CCC2C3CCC4=CC(=O)CC[C@]4(C)C3CC[C@@]21C (stereo not given in full),2.49% (active),-12.4% (active),24.4%,74%,18.4%,64.3%,33.4%,7.34% (active),54.9%,12.9%
CCOC(=O)c1cc(C(=O)c2cc(OC)c(OC)c(OC)c2)n2nc(C)ccc12,23%,18%,25.4%,64.9%,51.8%,24.1%,39.8%,12.5%,55.9%,20.9%
Nc1ccc(/C=N/Nc2ccnc3c(O)cccc23)c2cccnc12,2.19% (active),31.8%,14.4%,107%,30.5%,85.7%,60.2%,20%,63.9%,30.6%
COc1ccc(C(=O)N2C=Cc3ccccc3C2C#N)cc1 (stereo not given),88.8%,94.9%,100%,102%,102%,97.5%,114%,105%,96.9%,95.6%
O=C(Nc1nc(-c2ccccc2)nc2c1sc(=S)n2-c1ccccc1)C(F)(F)F,89.8%,88.5%,86.6%,105%,92.3%,91.6%,106%,105%,96.6%,95.7%
N=C1S/C(=C/c2ccc(-c3ccc4c(c3)C(=O)NC4=O)o2)C(=O)N1c1ccc(Br)cc1,25%,38.8%,37.8%,86.3%,1.3% (active),62.3%,21.9%,51.4%,61.6%,50.5%
COc1ccc(-c2cc(-c3ccc(Cl)cc3)nc(SCCCC(=O)NO)n2)cc1OC,19.7%,-6.19% (active),13.5%,1.46% (active),19.1%,0.0102% (active),-1.77% (active),6.86% (active),29.2%,-30.6% (active)
COc1cc(-c2nn(-c3cccc(NC(=O)NCCNS(=O)(=O)c4ccc(Cl)cc4)c3)cc2-c2ccncc2)ccc1Cl,1.18% (active),-2.02% (active),8.88% (active),27.9%,33.3%,19.3%,25.2%,2.8% (active),18.8%,71%
CCOC(=O)CC(S(=O)(=O)c1ccccc1)S(=O)(=O)c1ccccc1,89.1%,97.4%,103%,109%,94%,112%,107%,63.1%,105%,104%
O=C(CSc1nnc(-c2ccc(Cl)cc2)o1)Nc1ccc(C(=O)/C=C/c2ccc(Cl)cc2)cc1,98.3%,92.5%,100%,110%,89.3%,90.6%,108%,103%,95.9%,96.4%
C=CCn1c(SCC(=O)Nc2ccc(C(=O)/C=C/c3ccc(OC)cc3)cc2)nnc1-c1ccc(OC)c(OC)c1,58.7%,34.3%,79.8%,110%,73.8%,98%,94.4%,89.6%,86.4%,86.4%
OC[C@H]1OC([S-])[C@H](O)[C@@H](O)[C@@H]1O.[Au+] (stereo not given in full),41.7%,80.6%,104%,129%,96.9%,120%,119%,128%,73.3%,101%
O=C(/C=C/c1cccc(B(O)O)c1)c1cccc(B(O)O)c1,3.2% (active),48.2%,-12.2% (active),-12% (active),53.9%,3.23% (active),26.7%,-28.2% (active),16.9%,8.08% (active)
